“And” between values parts separate entries of the source, which are not always exact repeats. Equal values may be shown once. About 83,000 compounds went through this panel and 20% of them were active in at least one assay; those are over-represented in the sample as a whole.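 Percent growth is the endpoint: 0 to 100 indicates growth inhibition (40 means 60% inhibition), 0 means no net growth, and negative values indicate cell death.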 Unmarked numbers belong to inactive results. The source made the active and inactive calls. The calls were made as follows: active = growth percent below 10; inactive = the rest.

For this test, the system named is HL-60(TB) leukemia. Description: NCI-60 one-dose screen, 48 h (100 = growth as untreated, 0 = no growth, -100 = all killed). Particulars: 10 µM unless noted.
Regarding `O=C1CC2(O)CSc3nc(=O)cc(n32)N1` (centres undefined), the growth is 100%.
Regarding `COc1cc(Cl)cc(-c2nn(C(=O)NCCN3CCOCC3)cc2-c2ccncc2)c1`, the growth is 55.7%.
The value for `N#Cc1cccc(-c2c(-c3ccc4ccccc4c3)oc3ccccc3c2=O)c1` was 6.17% (active); that for `COc1ccc(C2=CC(c3ccc(OC)cc3Br)N3C=CSC3=N2)cc1` (centres undefined) was 61.4%.
As to `COC(=O)[C@H](Cc1cnc[nH]1)NC(=O)[C@@H](NC(=O)Nc1cc(C(F)(F)F)cc(C(F)(F)F)c1)C(C)C`, the growth is -62.5% [100 µM] (active).
In the case of `COc1ccc(C2C=C(c3ccc(OC)c(OC)c3)N=C3SC=C(C)N32)c(Br)c1` (centres undefined) it was 101%; in that of `CC(C)OC(=O)N1CCOCC1`, 116%.
The value for `Cc1nn(-c2ccc(Cl)cc2)c(=O)n1CCn1cnc2ccccc21` was 102%; that for `COc1ccccc1NC(=O)N/C(N)=N/c1nc2ccccc2s1` was -27.1% (active).
Regarding `COc1ccc(-c2nocc2-c2cc(OC)c(OC)c(OC)c2)cc1`, the growth is -14.7% (active).
The value for `CC(=O)N1C(=S)NC(=O)C1Cn1c(-c2ccccc2)nc2ccccc21` (centres undefined) was 98.9%; that for `COc1cc(-c2nnc(-c3c(-c4ccc(F)cc4)nc4ccccn34)o2)cc(OC)c1OC` was 102%; that for `CCCc1c(C)c2sc(=O)[nH]c2[nH]c1=O` was 101%.
In the case of `COc1ccc(-c2nnc3n(C)c(=O)c4ccccc4n23)cc1N` it was -22.8% (active).
In the case of `Cc1nc(Nc2n[nH]c3c2CN(C(=O)N[C@H](CN(C)C)c2ccccc2)C3(C)C)c2sccc2n1` it was -30.6% (active).
On to `CC(C)(C)n1cc(-c2ccnc(NCCCNS(=O)(=O)c3ccc(Cl)cc3)c2)c(-c2cccc(F)c2)n1`, for which the growth was 85.8%.
In the case of `O=C(Nc1ccccc1Cl)Oc1ccc(-c2ccccc2)cc1` it was 97.4%.
Take `COc1ccccc1CNCCCN1C(=O)c2ccc3c4c(ccc(c24)C1=O)C(=O)N(CCCNCc1ccccc1OC)C3=O`: the growth was -67.5% (active).
In the case of `COc1ccc(C2C3=C(COC3=O)N(CCO)c3cc4c(cc32)CCC4)cc1` (centres undefined), the growth is 4.72% (active).
Take `COc1ccc(-n2nc(C(=O)Nc3ccc(F)cc3)nc2-c2cc(OC)c(OC)c(OC)c2)cc1`: the growth was 91.5%.
As to `CCCCCCCSc1ncnc2[nH]ncc12`, the growth was 87.4%.
The value for `Nc1cc(N)c2cccnc2c1O` was 59.6%.
The value for `COC(=O)c1nc(-c2ccc(C)cc2)oc1S(=O)(=O)c1cccc(OC)c1` was 44.7%; that for `COc1ccc(C(=O)Nc2ncc(Cc3ccc(F)cc3)s2)cc1` was -2.26% (active).
`COc1cc2c(cc1OC)C(Cc1cc(OC)c(OC)cc1[N+](=O)[O-])=NCC2`: the growth was 63.1%.
In the case of `COc1cc2nc(-c3ccc(C(F)(F)F)cc3)cc(OCCN3CCC(O)CC3)c2cc1OC` it was 68.6%; in that of `CCOc1ccc(N(C)c2ccc(/C=C/C3=[N+](C)c4ccccc4C3(C)C)cc2)cc1`, -43.5% (active); in that of `COc1ccc(/C=C(\C#N)c2ccc([N+](=O)[O-])cc2)c2ccccc12`, 85.4%.
Regarding `COc1ccc(C2CC(c3cccc(OC)c3)=NN2C(=O)c2cc(OC)c(OC)c(OC)c2)cc1` (centres undefined), the growth was -44.1% (active).
In the case of `COc1cc(-c2nc3ccccc3[nH]2)ccc1OCc1nnc(-c2ccc(CC(C)C)cc2)o1` it was 98.5%; in that of `CC[C@H](CC[C@@H](C)[C@H]1CC[C@H]2[C@@H]3CC=C4C[C@@H](O)CC[C@]4(C)[C@H]3CC[C@]12C)C(C)C`, 125% and 100%.
In the case of `C=C(C)[C@@H]1CC[C@]2(C)[C@H](CC=C3[C@@H]4[C@@H](C)[C@H](C)CC[C@]4(C(N)=O)CC[C@]32C)[C@@]1(C)CCC#N`, the growth is -28.7% [100 µM] (active).
The value for `Cc1ccc(C(=O)Nc2ccccc2C(=O)N/N=C(\c2ccccc2)c2ccccn2)cc1` was 2.36% (active).
In the case of `CN(CCNCc1ccccn1)CCNCc1ccccn1` it was 6% (active).
Consider `O=C1NC(=S)S/C1=C\c1cc(Br)ccc1O`, for which the growth was 83.9%.
Take `C[C@]12CCC(=O)C[C@H]1CC[C@@H]1[C@@H]2CC[C@@]2(C)[C@H]1CC[C@]2(O)C(=O)CO`: the growth was 126%.
The value for `CC(C)(O)Cn1cc(-c2ccc3nc(OC4CC4)ccc3c2)c2c(N)ncnc21` was 97.3% and 76.7%; that for `CCN(CC)CCOc1ccc(/C(=C(/C)c2ccccc2)c2ccc(OC(C)=O)cc2)cc1` was 117%; that for `CCCNC(=S)N/N=C(\C)c1ccccn1` was -8.41% (active).

These data come from PubChem BioAssay (NCI).
